An excerpt weighted towards active compounds, which were near 4.1% of everything screened.
TROY NFkB inh: TROY signaling inhibition | 360,000 compounds, 0.98% hits | Q293 LMP1-TROYcd NF-kB luciferase reporter, 4 h | inhibition, % at 10 µM;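 active means compounds whose plate-normalised and pattern-corrected inhibition of the luciferase reporter signal at the single screening dose is 50% or more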
LMP1 NFkB inh: reduces LMP1-driven NF-kappaB luciferase signal | LMP1-induced NF-kappaB luciferase reporter cells, luminescence | 350,000 compounds, 0.69% hits | inhibition, % at 12.5 µM; in the data active means inhibition above about 41%;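 further: 0% = neutral control wells and 100% = reference inhibitor control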
Shn3 3UTR inh: inhibitors of Schnurri-3 3'UTR reporter in osteoblasts | Clone20 osteoblast Shn3 3'UTR firefly luciferase, 24 h | inhibition, % at 12.5 µM | 360,000 compounds, 0.52% hits | AID 588674;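 active means mean inhibition of at least 75% with every replicate also reaching 75%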;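 further: 0% = median of neutral control wells and 100% = pilot-screen positive control compound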
Peg3 prom inh-1: Peg3 promoter activity inhibition. HeLa PEG-Prom luciferase reporter, luminescence, overnight. inhibition, % at 20 µM. 360,000 compounds, 1.7% hits;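 active means inhibition of at least 50% at 20 µM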
TWEAK Fn14 block: blocks TWEAK-Fn14 interaction in a reporter cell assay | TWEAK-stimulated Fn14 reporter cells, luciferase luminescence, 8 h | inhibition, % at 10 µM | 360,000 compounds, 2% hits | AID 1159606; in the data active means inhibition above about 50%
MITF TRPM1 inh: reduces MITF-dependent TRPM1 promoter luciferase signal. inhibition, % at 12.5 µM. 330,000 compounds, 0.83% hits. SK-MEL-5 TRPM1 promoter luciferase, 24 h;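 active means mean inhibition across replicates of 60% or more, whatever share of single replicates reaches that level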
Peg3 prom inh-2: confirmation of Peg3 promoter inhibitors. inhibition, % at 20 µM. 1,300 compounds, 84% hits. HeLa PEG-Prom luciferase reporter, luminescence, overnight. shares compounds with Peg3 prom inh-1;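 active means at 20 µM dose, 40% or more inhibition averaged across four replicates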
Active calls of the source: *; ? = inconclusive; . = no result given.

SMILES | TROY NFkB inh | LMP1 NFkB inh | Shn3 3UTR inh | Peg3 prom inh-1 | TWEAK Fn14 block | MITF TRPM1 inh | Peg3 prom inh-2
Fc1cccc(F)c1-n1c(CN2CCCCC2)csc1=S | -10.6 | 6.0 | -4.1 | 27.6 | 18.0 | 1.8 | .
COc1ccc(C(=O)c2[nH]c(N)c(C(=O)NCCc3c[nH]c4ccccc34)c2-c2ccc(Cl)c(F)c2)cc1 | -22.2 | . | . | . | 29.4 | . | .
CNS(=O)(=O)c1cccc(C(=O)OCC(=O)c2ccc[nH]2)c1 | -17.2 | -0.6 | -3.5 | -10.5 | 5.3 | -6.8 | .
O=C(CN1CCCC1)Nc1ccc(-c2nc3cc(NC(=O)CN4CCCC4)ccc3o2)cc1 | 52.8* | -33.4 | 8.9 | 71.5* | -17.3 | 58.3 | 92.3*
O=C(N/N=C/c1ccc(C(F)(F)F)cc1)c1ccc(O)cc1 | -55.7 | -28.1 | -11.7 | -132.5 | -22.1 | -39.4 | .
CCOC(=O)c1c(C)[nH]c(C(=O)OCC(=O)Nc2sccc2C(N)=O)c1C | 63.9* | 15.6 | 81.6 | 70.3* | 83.6* | 38.4 | 73.3*
CCCC12CN3CCN(CC(C3)/C1=N\NC(=O)c1ccccc1Cl)C2 | 3.9 | 5.4 | -0.1 | 15.3 | -13.9 | 4.3 | .
CCCn1c(=O)c2c(nc3n2CCCN3CCc2ccccc2)n(C)c1=O | 5.1 | 7.6 | 3.4 | 31.4 | 19.6 | 5.4 | .
Fc1ccc([C@@H]2CCNC[C@H]2COc2ccc3c(c2)OCO3)cc1 | -10.4 | -11.3 | 7.6 | 66.0* | -7.3 | ? | 62.3*
CC1CCCN(c2ncnc3c2cnn3-c2ccc(Cl)cc2)C1 (configuration not stated) | 88.6* | 60.4* | 77.6 | 72.8* | 103.7* | 92.1* | 85.7*
Cc1ccc(CC2(OCCN(C)C)CCC(C(C)(C)C)CC2)cc1 (configuration not stated) | -2.8 | 1.9 | 1.0 | 95.4* | -2.1 | 57.1 | 100.8*
CN(C)CCNc1ccc(CO)c2oc3ccc(O)cc3c(=O)c12 | -26.4 | -5.7 | -13.8 | 96.9* | -53.0 | 19.5 | 90.4*
Cc1ccc(C(C[N+](=O)[O-])Sc2ccc(N)cc2)cc1 (configuration not stated) | -36.2 | 4.3 | . | 105.5* | -15.0 | 67.5* | 97.3*
CCOC(=O)Cn1c2ccc(OC)cc2c2nc3ccccc3nc21 | -2.4 | 3.3 | 4.3 | 87.9* | 7.9 | 26.8 | 33.2
CCOc1ccc(N(CC(=O)NC2CCCC2)C(=O)c2ccc(C)s2)cc1 | -11.6 | 3.7 | 15.2 | 8.6 | 25.6 | -6.3 | .
COc1ccc(-n2nnnc2-c2ccccc2)cc1 | 3.3 | 12.1 | -3.1 | -9.0 | 31.9 | 25.3 | .
Cc1nn(-c2nc3ccccc3[nH]2)c(=O)c2ccccc12 | 91.6* | 81.3* | 92.7* | 104.1* | 105.4* | 96.1* | 98.7*
C=CCn1c(C)cc(C(=O)CN2C(=O)c3ccccc3S2(=O)=O)c1C | 87.9* | 86.8* | 91.0* | 93.5* | 104.4* | 94.1* | 95.8*
Cc1cc(N)n2nc(C)c(-c3ccc(Cl)cc3)c2n1 | -9.3 | -9.1 | 7.0 | 14.7 | 7.9 | 0.6 | .
O=C(NC(c1ccc(F)cc1)c1ccc2ccccc2n1)C1CCN(Cc2cccc(C(F)(F)F)c2)CC1 (configuration not stated) | 44.9 | . | 58.0 | 77.7* | 39.2 | . | 84.7*
COC(=O)CCc1nc2cc(Cl)ccc2n(Cc2ccccc2)c1=O | -1.1 | 0.3 | -22.0 | 11.4 | -10.0 | -9.6 | .
Cc1ccc(NC(=O)O/N=C/c2c(C)nn(C(C)(C)C)c2C)cc1Cl | 82.3* | 75.4* | . | 104.3* | 102.6* | 83.0* | 98.1*
CCN(CC)CC(=O)Nc1ccc(-c2nc3cc(NC(=O)CN(CC)CC)ccc3o2)cc1 | -11.5 | -49.2 | 0.0 | 47.3 | -110.8 | -17.1 | .
O=C(/C=C/c1ccc(F)cc1)NC(=S)NNC(=O)c1cnccn1 | 3.0 | 36.3 | 89.3* | 55.2* | 0.2 | 21.2 | 40.1*
COc1cccc(NC(=O)Nc2cccc(C(=O)O)c2)c1 | -21.9 | 61.4* | 46.8 | 67.3* | 4.3 | 81.4* | 55.0*
CCN1CCN(CC(=O)Nc2nc3ccc(OC)cc3s2)CC1 | -16.2 | -7.8 | 4.1 | 11.2 | 16.8 | 1.7 | .
c1ccc(Cn2c(-c3ccco3)nc3nc4ccccc4nc32)cc1 | 5.5 | -46.3 | -58.2 | -255.2 | -7.9 | -88.1 | .
COCCC(=O)N1CCC(Oc2ccc(C(=O)N3CCCC(OC)C3)cc2)CC1 (configuration not stated) | -37.0 | 4.6 | 0.7 | 1.7 | -10.8 | 5.4 | .
